Bioassay records from PubChem BioAssay.
Rows were chosen to be rich in hits. Some 3.6% of all compounds tested hit in one or more screens of this group.
PTAP-TSG101 blk: blocks PTAP binding to human TSG101, validation | Fluorescence polarization, FITC-PTAP peptide/Tsg101, 20 min | Potency, µM (highest dose often 115 µM), most hits filed as inhibitors | 44,000 tested, under 10 active; note: potency is the fitted concentration of half-maximal effect; 0% is about no effect
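Compounds pinned into 10 uM Tsg101 binding domain, then 50 nM FITC-PTAP peptide added in pH 7.5 HEPES buffer; FP read after 20 min, room temperature. Total S+P intensity flags fluorescent compounds; active cut-off <25 µM, efficacy <60%.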
NTMT1 inhibitor: NTMT1 methyltransferase inhibition. NTMT1 MTase-Glo SAH luminescence, purified enzyme. 2.5% of 59,000 active. Potency, µM (highest dose often 114 µM), for the others: at the highest dose activity change, negative = inhibition, hits mostly inhibitors. Q9BV86;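 note: potency is the fitted concentration of half-maximal effect; plate controls were DMSO vehicle for no effect and no enzyme for full effect; nearly all actives have a fitted effect of over 65% in size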
GALC G270D act: raises human GALC G270D mutant activity in cells. P54803. 145M-Twi-hGALC-G270D cells (Twitcher mouse brain line with human GALC G270D), HMU-beta-Gal fluorescence, 48 h. Potency, µM (titrated, usually from 57.5 µM), usual class: activators. 0.1% of 45,000 active. AID 1159614; note: potency is the fitted concentration of half-maximal effect; 0% is about no effect; nearly all actives have a fitted effect of over 65% in size
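Live 145M-Twi cells (Twitcher mouse brain-derived, GALC-null) stably expressing human GALC-G270D, with a wild-type GALC line, were compound-treated. Residual GALC activity was then read as fluorescence from 0.1 mM final HMU-β-gal at pH 5.2; higher signal means activation.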
GALK inhibitor: inhibitors of human galactokinase (GALK); 44,000 tested, under 10 active; recombinant GALK, Kinase-Glo ATP luminescence, 1 h; Potency, µM (titrated, usually from 57.5 µM), for inactives: at the top dose activity, negative = inhibition, most hits filed as inhibitors; P51570; AID 1347072;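 note: plate controls were full GALK reaction for no effect and reaction lacking GALK for full effect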
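Luminescent ATP-depletion readout (Kinase-Glo Plus) after 1 h room-temperature incubation of human GALK (5 nM) with galactose 100 µM and ATP 35 µM, pH 8.0 HEPES/Mg2+ buffer; compounds tested in qHTS format.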
DRV1 agonist: agonists of human resolvin D1 receptor DRV1 (GPR32). O75388. CHO-K1 GPR32 beta-arrestin PathHunter luminescence, 90 min; zero percent set by DMSO-only wells. activation, % at 76.9 µM. 2.5% of 48,000 active;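 active = activation of at least 60% and not above a set upper limit, about 1 call in 100 departs from these limits; inconclusive = activation of 40% to 60%, or above that upper limit; inactive = activation under 40%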; note: 0% is about no effect
Target sequence (O75388 whole entry, looked up): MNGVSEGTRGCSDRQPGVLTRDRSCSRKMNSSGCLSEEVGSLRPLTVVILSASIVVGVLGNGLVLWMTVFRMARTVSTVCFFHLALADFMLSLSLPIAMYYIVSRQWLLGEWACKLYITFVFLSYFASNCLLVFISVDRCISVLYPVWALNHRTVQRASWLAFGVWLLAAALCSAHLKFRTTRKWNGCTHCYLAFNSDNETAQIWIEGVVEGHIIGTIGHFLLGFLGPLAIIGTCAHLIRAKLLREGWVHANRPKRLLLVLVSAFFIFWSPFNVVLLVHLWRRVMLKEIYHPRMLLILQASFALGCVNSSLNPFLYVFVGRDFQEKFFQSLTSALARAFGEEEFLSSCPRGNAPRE
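PathHunter enzyme-fragment complementation, CHO-K1 GPR32 stable line; 2,500 cells/well, overnight attach; cpd 90 min 37 °C 5% CO2; detection reagent 1 h RT; chemiluminescence. DMSO = EC0.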
B2AR arrestin ag: agonists recruiting beta-arrestin to human beta2-adrenergic receptor. Potency, µM (series often up to 46.1 µM), actives largely listed as activators. HTLA Tango cells, beta-arrestin recruitment, luciferase luminescence, 18 h. AID 1347077. 44,000 tested, under 10 active. P07550;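 note: potency is the fitted concentration of half-maximal effect; 0% = DMSO and full agonism = EC100 isoproterenol or metaproterenol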
Target sequence (P07550 whole entry, looked up): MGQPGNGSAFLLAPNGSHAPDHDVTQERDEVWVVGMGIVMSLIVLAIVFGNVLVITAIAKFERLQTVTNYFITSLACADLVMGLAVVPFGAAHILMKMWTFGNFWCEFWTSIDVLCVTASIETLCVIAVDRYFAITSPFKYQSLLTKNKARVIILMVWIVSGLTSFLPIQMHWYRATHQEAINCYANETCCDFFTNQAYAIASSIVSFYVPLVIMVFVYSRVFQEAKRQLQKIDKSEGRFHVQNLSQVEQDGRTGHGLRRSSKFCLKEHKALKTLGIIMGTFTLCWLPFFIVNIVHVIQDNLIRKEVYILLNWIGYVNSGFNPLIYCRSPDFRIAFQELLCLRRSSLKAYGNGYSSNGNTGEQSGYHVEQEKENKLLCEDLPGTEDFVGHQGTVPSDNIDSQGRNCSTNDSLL
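Luminescence read-out: arrestin recruitment to recombinant beta2-AR releases tTA, inducing luciferase. Cells exposed 18 hr at 37 degrees C to up to 46 microM compound; %Activity from corrected signal, concentration-response curves classified by r2, magnitude and efficacy.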
Active calls of the source: *; i = inactive; ? = inconclusive; / = no result shown; ! = a repeat was not active; [ ] = remark or other dose. Unless noted, calls come from the whole dose curve; as a rule, active = well fitted curve in the direction sought with a large enough effect; inconclusive = small, poorly fitted or top-dose-only effect, or another doubt; inactive = no such curve, though single readings can be large; an effect the other way counts as inactive or inconclusive.

SMILES | PTAP-TSG101 blk | NTMT1 inhibitor | GALC G270D act | GALK inhibitor | DRV1 agonist | B2AR arrestin ag
O=c1onc2n1-c1cc(Br)ccc1OC2 | / | / | / | / | 64.5* | /
CC(O)(C(=O)C1CC1(CO)COC1OC(CO)C(O)C(O)C1O)C1C(O)CC2C3CC=C4CC(O)CC(O)C4(C)C3C(O)CC21C (stereo not drawn) | / | -8.3%[12.6 µM] | / | / | / | /
Cc1ccc(C)c(N2CCN(CCCNC(=O)Nc3cc(Cl)ccc3C)CC2)c1 | i | -3.7% | i | -1.3% | -3.9 | i
CC1=C(C(N)=O)C(c2cccc(O)c2)n2ncnc2N1 (stereo not drawn) | i | 5.1% | i | -0.9% | 60.7* | i
COc1ccc(C)cc1NC(=O)Cn1c(=O)oc2cc(S(=O)(=O)N3CCCCCC3)ccc21 | i | -5.2% | i | -1.8% | -6.1 | i
Cc1ccccc1OCC(=O)Nc1ccc2nc(SCC(N)=O)sc2c1 | i | -22.6% | i | 0.0% | ? | i
Cc1cn(C2OC(CO)C(O)C2F)c(=O)[nH]c1=O (stereo not drawn) | / | 12.3% | / | / | / | /
CC(=O)c1ccc(N2CCN(C(=O)CCC(=O)Nc3ccc4nc(N5CCCCC5)cc(C)c4c3)CC2)cc1 | i | ? | i | 3.2% | 18.3 | i
CCOC(=N)c1nc2ccc3ncnc(Nc4cc(F)c(F)cc4Cl)c3c2s1 | / | -23.0% | / | / | / | /
CC#CC(=O)N1CC[C@@H](n2c(=O)n(-c3ccc(Oc4ccccc4)cc3)c3c(N)ncnc32)C1 | / | 70.8µM* | / | / | / | /
CC1(C)NC2N(C1=O)c1ccccc1C2(O)CC(C(=O)O)n1cnc2ccccc2c1=O (stereo not drawn) | / | -3.0%[29.8 µM] | / | / | / | /
Cc1cc2n(n1)CCC(=O)N2Cc1ccc(C(=O)Nc2cccc(C(F)(F)F)c2)cc1 | i | -18.6% | i | 0.3% | 27.8 | i
Cc1ccc(NC(=O)Cn2c(=O)oc3cc(S(=O)(=O)NCc4ccccc4)ccc32)cc1 | i | -1.8% | i | 2.1% | 81.0* | i
CCNC(=O)Nc1ccc(-c2nc3c(c(N4CCOC[C@@H]4C)n2)CCN(C2COC2)C3)cc1 | / | 2.4% | / | / | / | /
COc1ccc(NCc2cccn2-c2nnc(N3CCCCC3)s2)cc1OC | i | -2.0% | i | 4.1% | 83.8* | i
CCS(=O)(=O)c1ccccc1C(=O)N1CCN(c2nc3ccccc3s2)CC1 | i | 20.4% | i | -2.2% | 15.1 | i
CC(C)(C)c1ccc(C(=O)NNc2ncnc3c2cnn3-c2ccccc2)cc1 | i | 9.6% | i | -0.4% | 103.7* | i
CCCC(C(=O)O)c1c(C)nc2ccc(Cl)cc2c1-c1ccccc1 (stereo not drawn) | / | -0.6%[57.5 µM] | / | / | / | /
Nc1nc(Nc2ccc3c(c2)CCC(N2CCCC2)CC3)nn1-c1cc2c(nn1)-c1ccccc1CCC2 (stereo not drawn) | / | 39.8µM* | / | / | / | /
CCCC(O)c1nc2ccccc2n1CCCOc1ccc(Cl)cc1 (stereo not drawn) | i | 12.2% | i | 0.8% | 68.1* | i
Cc1ccc(-c2noc(-c3ccccc3NC(=O)C3CC(=O)N(c4cccc(C)c4)C3)n2)cc1 (stereo not drawn) | i | -26.8% | i | 0.1% | 5.6 | i
COc1ccc2c(CNC3CCC(C)CC3)c(C(=O)O)n(Cc3ccc(F)cc3)c2c1 (stereo not drawn) | i | 9.1% | i | -1.6% | 91.1* | i
CCOC(=O)CSc1nc2ccc(NC(=O)COc3ccccc3C)cc2s1 | i | 6.9% | i | -7.7% | 75.2* | i
NCCCC[C@H](NC(=O)[C@@H](NC(=O)[C@H](Cc1c[nH]c2ccccc12)NC(=O)[C@H](CCCCN)NC(=O)[C@H](CCCCN)NC(=O)[C@H](Cc1c[nH]c2ccccc12)NC(=O)[C@H](Cc1c[nH]c2ccccc12)NC(=O)[C@H](CCCCN)NC(=O)[C@@H](N)CCCCN)C(c1ccccc1)c1ccccc1)C(N)=O | / | 22.4µM* | / | / | / | /
CCc1ccc(N(C)S(=O)(=O)c2ccc3[nH]cc(C(=O)NCC4CCCO4)c(=O)c3c2)cc1 (stereo not drawn) | i | -5.6% | i | 0.8% | 110.3* | i
SMILES | PTAP-TSG101 blk | NTMT1 inhibitor | GALC G270D act | GALK inhibitor | DRV1 agonist | B2AR arrestin ag
Nc1ncnc2c1ncn2[C@@H]1O[C@H](CO)[C@@H](O)[C@H]1O | / | 50.1µM*! | i | / | 3.6 | /
CC(C)c1ccc(C2=CC(c3cccc(Cl)c3)n3ncnc3N2)cc1 (stereo not drawn) | i | 5.8% | i | 0.9% | 73.7* | i
COc1ccc(C)cc1NC(=O)Cn1c(=O)oc2cc(S(=O)(=O)NCc3ccccc3)ccc21 | i | 8.9% | i | 0.0% | -0.5 | i
CC(C)=CCC/C(C)=C/CC/C(C)=C/CC[C@]1(C)CCc2cc(O)cc(C)c2O1 | / | 2.3%[29.8 µM] | / | / | / | /
Nc1ncnc2c1ncn2[C@@H]1O[C@H](CN[S+](=O)([O-])NC(=O)c2cccc(-c3noc(-c4ccccc4F)n3)c2)[C@@H](O)[C@H]1O | / | 0.891µM* | / | / | / | /
O=C(Cc1ccc(Cl)c(Cl)c1)Nc1ccc(S(=O)(=O)Nc2cccc(C(=O)O)c2)cc1 | / | -12.6% | / | / | / | /
Nc1ncnc2c1ncn2[C@@H]1O[C@H](COP(=O)(O)CP(=O)(O)OP(=O)(O)O)[C@@H](O)[C@H]1O | / | / | / | / | 1.1 | /
COc1cccc(CNc2ccc(S(=O)(=O)Nc3ccc(C4CCNCC4)cc3)cc2)c1O | / | 39.8µM* | / | / | / | /
Cc1ccc(NC(=O)Cn2c(=O)oc3cc(S(=O)(=O)N4CCCCC4)ccc32)c(C)c1 | i | -0.6% | i | -1.8% | 115.0* | i
Cc1c(Cl)cccc1NC(=O)c1cc2sccc2n1Cc1ccc(F)cc1 | i | 89.1µM* | i | 0.9% | 0.0 | i
Cc1cc(NC(=O)Nc2nnc(C3CCCCC3)s2)ccc1F | / | 6.4% | / | / | / | /
O=C1OC(COc2ccccc2[N+](=O)[O-])CC1Cc1ccccc1 (stereo not drawn) | / | 4.8% | / | / | / | /
COc1cccc(C(=O)Nc2ccc(-n3nncc3-c3ccccc3)cc2)c1OC | i | 56.2µM* | i | -0.4% | -16.6 | i
O=C(CSc1nc2cc3ccccc3cc2[nH]1)Nc1cccc(C(F)(F)F)c1 | i | 10.6% | i | 3.0% | 93.9* | i
O=[N+]([O-])c1ccccc1CSc1nc2ncc(Br)cc2[nH]1 | / | 4.0%[57.5 µM] | / | / | / | /
Cc1nc(-c2ccc(S(=O)(=O)N3CCN(c4cc(Cl)ccc4C)CC3)cc2)co1 | i | 2.8% | i | 0.7% | -14.7 | i
CCOC(=O)c1c(S(=O)(=O)N2CCN(c3cccc(C(F)(F)F)c3)CC2)c(C)n(C)c1C | i | -27.5% | i | 0.5% | 12.2 | i
COCCn1c(SCC(=O)Nc2ccc(F)c(Cl)c2)nc2c(oc3ccccc32)c1=O | i | 79.4µM* | i | -2.5% | 9.5 | i
O=C(O)c1ccc(O)c2ncc(NC3CCNCC3)cc12 | / | 2.3%[57.5 µM] | / | / | / | /
